{"source": "PubChem BioAssay (EPA / NIEHS)", "note": "Calls of active or inactive are those of the source. The calls were made as follows: active = hit-call score of the fitted dose curve at least 0.9, where 1 is the maximum; inactive = score below 0.9."}
{"assay": "ATG_E_Box_CIS: Attagene CIS-FACTORIAL HepG2 Assay for human Enhancer Box (E-box) (AID 2282936)", "conditions": "HepG2 E-box cis-reporter transcription, actives raise or lower the signal", "method": "ATG_CIS is a cell-based, multiplexed-readout assay that uses HepG2, a human liver cell line, with measurements taken at 24 hours after chemical dosing in a 24-well plate.ATG_E_Box_CIS is one of 52 assay component(s) measured or calculated from the ATG_CIS assay. It is designed to make measurements of mRNA induction, a form of inducible reporter, as detected with fluorescence intensity signals by Reverse transcription polymerase chain reaction (RT-PCR) and Capillary electrophoresis technology.Data from the assay component ATG_E_Box_CIS was analyzed into 1 assay endpoint. This assay endpoint, ATG_E_Box_CIS, was analyzed with bidirectional fitting relative to DMSO as the negative control and baseline of activity. Using a type of inducible reporter, measures of mRNA for gain or loss-of-signal activity can be used to understand the reporter gene at the transcription factor-level as they relate to the gene USF1. Furthermore, this assay endpoint can be referred to as a primary readout, because this assay has produced multiple assay endpoints where this one serves a reporter gene function. To generalize the intended target to other relatable targets, this assay endpoint is annotated to the dna binding intended target family, where the subfamily is basic helix-loop-helix protein.\nHuman liver HepG2 cells are transiently transfected with multiple reporter transcription units (MRTUs) in 6-well plates using FuGene 6 reagent (Roche; 3 ml FuGene/1 mg DNA). The MRTU constructs are regulated by a cis-regulating element (promoter). […] A major difference between the CIS and TRANS system is that in CIS activities of endogenous TFs are measured, whereas the TRANS assay evaluates changes in activities of exogenous, chimeric NR-Gal4 proteins. […] At the end of 24 hour incubation, total RNA was isolated using TriZol reagent (Invitrogen). The isolated RNA is then reverse-transcribed using oligo(dT) primer and Mo-MLV reverse transcriptase (Invitrogen) with DNAse I (Ambion) treatment for 30 min. The one-tenth of the produced cDNA was amplified by PCR using Taq DNA polymerase (Invitrogen) and two reporter sequence-specific primers. The PCR products were fluorescently labeled by primer extension with 6-arboxyfluorescein (6-FAM) 5'-labeled reporter sequence-specific primer (2 min at 95 C, 20 s at 68 C and 10 min at 72 C) and these products were digested with 5U of HpaI (New England Biolabs) for 2h at 37 C. The fragments were purified using Qiaquick PCR columns (Qiagen), analyzed on an ABI 3130xL genetic analyzer (Applied Biosystems) with peak positions identified by using a set of X-rhodamine (ROX)-labeled MapMarker1000 molecular weight standards (BioVentures). The raw capillary electrophoresis data was processed using Attagraph software (Attagene)."}
{"smiles": "C=C(C)C1CC=C(C)CC1", "note": "(stereo not given)", "outcome": "inactive"}
{"smiles": "CCc1occc(=O)c1O", "outcome": "inactive"}
{"smiles": "CN1CCN(C)CC1", "outcome": "inactive"}
{"smiles": "O=C(O)/C=C/c1ccccc1", "outcome": "inactive"}
{"smiles": "CCCC1CCCC(=O)O1", "note": "(stereo not given)", "outcome": "inactive"}
{"smiles": "O=C(Cl)c1c(Cl)c(Cl)c(C(=O)Cl)c(Cl)c1Cl", "outcome": "inactive"}
{"smiles": "CCOC(=O)/C=C\\C(=O)OCC", "outcome": "inactive"}
{"smiles": "CC(C)OC(=O)c1ccccc1", "outcome": "inactive"}
{"smiles": "CC=CC(=O)OCC(C)C", "outcome": "inactive"}
{"smiles": "C=CC(=O)OCCCCCCCC(C)C", "AC50": "157 µM (active)"}
{"smiles": "COc1ccc(C(=O)c2ccccc2)c(O)c1", "outcome": "inactive"}
{"smiles": "c1ccc(Nc2cccc3ccccc23)cc1", "outcome": "inactive"}
{"smiles": "C=CC(=O)O[C@H]1C[C@@H]2CC[C@@]1(C)C2(C)C", "AC50": "25.3 µM (active)"}
{"smiles": "Cc1ccc2c(c1)CCCN2", "outcome": "inactive"}
{"smiles": "C=C(C)C1CC=C(C)C(OC(C)=O)C1", "note": "(stereo not given)", "outcome": "inactive"}
{"smiles": "CCc1cccc(CC)c1", "outcome": "inactive"}
{"smiles": "COC(Cc1ccccc1)OC", "outcome": "inactive"}
{"smiles": "CC(C)=CCl", "outcome": "inactive"}
{"smiles": "CC(=O)c1ccccc1O", "outcome": "inactive"}
{"smiles": "CCC(C)N", "note": "(stereo not given)", "outcome": "inactive"}
{"smiles": "C=C(C)C(=O)OCCOC(=O)C(=C)C", "outcome": "inactive"}
{"smiles": "CC1CCC(C(C)(C)S)C(=O)C1", "note": "(stereo not given)", "outcome": "inactive"}
{"smiles": "COC(=O)CC(C)CCC=C(C)C", "note": "(stereo not given)", "outcome": "inactive"}
{"smiles": "Fc1ccc(Br)cc1", "outcome": "inactive"}
{"smiles": "CC(C)=CCCC(C)=CC#N", "outcome": "inactive"}
{"smiles": "CC(C)(CO)C(O)C(=O)NCCCO", "note": "(stereo not given)", "outcome": "inactive"}
{"smiles": "COC(=O)c1ccc(C(=O)OC)c(C(=O)OC)c1", "outcome": "inactive"}
{"smiles": "C=C(C)OC(C)=O", "outcome": "inactive"}
{"smiles": "CC/C=C\\C/C=C\\C/C=C\\CCCCCCCC(=O)OC", "AC50": "134 µM (active)"}
{"smiles": "CC(C)c1cccc(C(C)C)c1N", "outcome": "inactive"}
{"smiles": "O=C(O)C1CCC(C(=O)O)CC1", "note": "(stereo not given)", "outcome": "inactive"}
{"smiles": "CCCCC(C=O)CC", "note": "(stereo not given)", "outcome": "inactive"}
{"smiles": "O=C(OCc1ccccc1)c1ccc(O)cc1", "AC50": "171 µM (active)"}
{"smiles": "CC(=O)CC(=O)Nc1ccccc1C", "outcome": "inactive"}
{"smiles": "CCCCCCCCCCCCCc1ccccc1", "outcome": "inactive"}
{"smiles": "C=C[C@@]1(C)CC(=O)[C@]2(O)[C@@]3(C)[C@@H](O)CCC(C)(C)[C@@H]3[C@H](O)[C@H](OC(C)=O)[C@@]2(C)O1", "outcome": "inactive"}
{"smiles": "CC(C)=NNC(N)=S", "outcome": "inactive"}
{"smiles": "C=CC(C)(O)CC/C=C(\\C)CC", "note": "(stereo not given)", "outcome": "inactive"}
{"smiles": "CC(=O)OC1CCCCC1", "outcome": "inactive"}
{"smiles": "CCCCC(CC)COC(=O)/C=C/c1ccc(OC)cc1", "note": "(stereo not given)", "outcome": "inactive"}
